Reference: ChEMBL document CHEMBL3988442, “University of Dundee, Small-Polar-MMV Screening Library” (2021)
Screen size: about 48,000 compounds; about 13,000 (27%) showed an effect of 50% or more. Some of the results follow.

tested on: Wolbachia pipientis; assay: Anti-Wolbachia Cell-Based Screen; format: functional; design: scale not given: in the data most compounds retested in dose-response had high values; settings: 5 µM

Row | Structure (SMILES) | Percent Effect [%]
1 | CC(C)N1CC(C(=O)N2CCc3c(nc(CC4CC4)[nH]c3=O)C2)CC1=O (configuration not stated) | -6.23
2 | O=C(NCCn1ccnc1)N1CCN(Cc2ccsc2)CC1 | 102.5
3 | COc1cc2nc(C)sc2cc1NC(=O)CN(C)C(C)C | -15.43
4 | CN(CCc1ccccc1)Cc1cc(C(=O)N2CCN(C)C(=O)C2)no1 | 103.8
5 | Cc1nn(C)c(C)c1-c1ccnc(N(C)Cc2nc(C(C)C)no2)n1 | -10.91
6 | NC(=O)c1cc2c(nc1N1C[C@H]3OC(=O)N(C4CCCC4)[C@H]3C1)CCC2 | 94.23
7 | CNS(=O)(=O)CC1CCCN1C(=O)c1ccc(C)c(C)c1 (configuration not stated) | 1.148
8 | Nc1cc(-c2nccnc2N2CCCC2)c2cc[nH]c2n1 | 67.22
9 | O=C(c1ccnc(C2CCNCC2)c1)N1CCCC(CO)C1 (configuration not stated) | 100.1
10 | COCCN1C[C@@H](C(=O)O)[C@H](c2ccccc2C)C1 | -9.465
11 | Cc1ncsc1-c1cc(C(=O)NCCO)ccn1 | 109.9
12 | Cn1c(CN2CCCC2)nnc1C1CCCN(C(=O)N2CCOCC2)C1 (configuration not stated) | -16.59
13 | CC1=Nc2c(c(=O)[nH]n2C(C)C)C(c2ccc(F)c(F)c2)S1 (configuration not stated) | 0.5897
14 | O=C(c1csc(Br)c1)N1CCCC(n2ccnc2)C1 (configuration not stated) | -1.444
15 | O=C(NCC(O)c1cccc(F)c1)c1cccnc1O (configuration not stated) | -4.303
16 | CN1CCCN(c2ncnc(N3CCOCC3)c2N)CC1 | 103.9
17 | O=c1c2sccc2nc2n1CCN(Cc1cccs1)CC2 | 5.975
18 | N[C@H]1CN(C(=O)Cc2ccc(Cl)c(Cl)c2)C[C@@H]1C1CC1 | 0.666
19 | Cc1cccnc1CN(C)C(C(=O)O)c1ccc(C(C)(C)C#N)cc1 (configuration not stated) | -18.01
20 | COc1ccc(OC)c(S(=O)(=O)NCC2(OC)CCSC2)c1 (configuration not stated) | -19.77
21 | O=C(c1cnccn1)N1C[C@@H]2[C@@H](C1)OCC(=O)N2CC1CCCC1 | -6.759
22 | c1cc(C[C@H]2[C@H](N3CCOCC3)CCN2Cc2ccoc2)ccn1 | 0.9808
23 | O=C(Nc1c(F)cccc1Oc1ccccc1)C1CCS(=O)(=O)C1 (configuration not stated) | 2.058
24 | O=C(c1cc2c([nH]c1=O)CCC2)N1CCCC1c1cccnc1 (configuration not stated) | -4.003
25 | Cc1cccc(CNC[C@H]2Cn3ccnc3CO2)n1 | -11.54
26 | Cc1csc(-c2cccc(NC(=O)NCC(C)(C)C(N)=O)c2)n1 | 1.71

Row | Structure (SMILES) | Percent Effect [%]
27 | N#Cc1cc2n(n1)CCN(C(=O)CCc1c[nH]c3ccccc13)C2 | -21.25
28 | NCc1ccc(Oc2cccc(Cl)c2Cl)nc1 | 4.271
29 | FC(F)(F)CCc1ccnc(N2CCN(Cc3ccncc3)CC2)n1 | -2.758
30 | CN(C)C(=O)C1CN(Cc2cscn2)CCN(S(C)(=O)=O)C1 (configuration not stated) | 29.17
31 | COc1cc(C(F)(F)F)sc1C(=O)O | 103.8
32 | Cc1ccccc1C(=O)N1CCC2(CCCN2CCN(C)C)CC1.O=C(O)C(F)(F)F.O=C(O)C(F)(F)F | 100.3
33 | O=C(c1cc(-c2ccc(O)cc2)n[nH]1)N1CCCC1c1cccnc1 (configuration not stated) | -9.956
34 | Cn1cnc2c1C(COCC1CCOCC1)CN(Cc1ccccn1)C2.O=C(O)C(F)(F)F.O=C(O)C(F)(F)F.O=C(O)C(F)(F)F (configuration not stated) | -22.25
35 | COc1cccc(CN(C)Cc2ccccc2C#N)c1OC | -9.098
36 | Cc1noc(C(C)N(C)CC(=O)NCCc2ccc(Cl)cc2)n1 (configuration not stated) | 103.9
37 | CN(C)C(=O)Cc1nc(CN2CCCC2Cn2cccn2)cs1 (configuration not stated) | -60.87
38 | CCS(=O)(=O)CC(C)NC(=O)N(C)Cc1cc(Cl)cn1C (configuration not stated) | -1.914
39 | CC(=O)N1CCN(Cc2nnc(C(C)(C)C)o2)CC1 | -8.386
40 | CCS(=O)(=O)N1CCc2c(cccc2NCc2nc(C)c(C)o2)C1 | 13.37
41 | c1cncc(-c2c[nH]c([C@@H]3COCCN3Cc3ccncc3)n2)c1 | -1.952
42 | O=S(=O)(Nc1cn[nH]c1)c1ccc(F)c(Br)c1 | -20.95
43 | CCN(C)C(=O)c1cccc(C(=O)N(C)Cc2cccc(O)c2)c1 | 101.4
44 | CNc1cc2c(nn1)CCN(C(=O)c1cccc3c1OCCO3)C2 | 94.51
45 | CCC(C)(NCC(N)=O)c1nccs1 (configuration not stated) | -7.734
46 | CN(Cc1nnc(C2CC2)o1)C1CCN(CCc2cccs2)C1 (configuration not stated) | -15.6
47 | CN1CCC(N2CCOC[C@H](OCC(=O)N(C)C)C2)CC1 | -7.154
48 | O=c1[nH]c2ccccc2cc1CNCCCN1CCOCC1 | 102.3
49 | CCn1cc(CN2CCCN(C(=O)CCSC)CC2)cn1 | 96.36
50 | COCCN1CCCC(O)(CN2CCCN(c3ncccn3)CC2)C1=O (configuration not stated) | -4.112
51 | CCc1nn(C)c(Cl)c1CN1C[C@@H](NC(=O)N(C)C)[C@H](C(C)C)C1 | 3.461
52 | CN1CCN(CC[C@@H]2CC[C@H](O)[C@@H](C(=O)Nc3ccccc3)O2)CC1 | -5.857

Row | Structure (SMILES) | Percent Effect [%]
53 | COCCN(Cc1ccc(F)cc1Cl)C(=O)c1cc(C)no1 | 3.523
54 | CC(=O)N[C@@H]1CN(C(=O)c2csc(C(C)C)n2)C[C@H]1C(C)C | -24.56
55 | O=C(NCCN1CCCC1)c1cc2c(s1)CCN2c1ncccn1 | 97.7
56 | COc1cccc(C(=O)Nc2ccc(OC3CCN(C)CC3)cc2)c1 | 16.42
57 | CN(Cc1cn[nH]c1-c1ccc(F)cc1)C(=O)CCC1CC1 | -8.61
58 | Cc1cnn(CC2CCCN2Cc2ncc(-c3ccccc3)o2)c1 (configuration not stated) | -2.575
59 | Cl.Cl.Cn1cnc2c(-c3cccnc3)nc(C3CCNCC3)cc21 | -57.7
60 | Cc1cc(CN2CCN(C(=O)c3sccc3C3CC3)CC2)on1 | -1.767
61 | CCC(CC)C(=O)NCCc1ccn(-c2ccccc2)n1 | 133.4
62 | CCn1ccnc1CN1CCCN(C(=O)c2cnc(C)cn2)CC1 | 120.4
63 | Cc1cnc(CN(C)C2CCCN(c3cccnn3)C2)cn1 (configuration not stated) | 107
64 | CC(NCCCn1ccnc1)c1ccc(N2CCCS2(=O)=O)cc1 (configuration not stated) | -4.666
65 | COc1cc2c(cc1OC)CN(Cc1ncccc1C(=O)O)CC2 | -6.886
66 | Cc1ccc(NCCCNC(=O)C2CCCN(Cc3ccco3)C2)nc1 (configuration not stated) | -3.633
67 | Cc1nn(CC(C)C)c(N(C)C)c1CNCc1ccccc1CO | 116.8
68 | CN1CC(=O)N(C2CCNCC2)Cc2c(NC3CCC3)ncnc21 | 106.1
69 | COCc1noc(CCNc2ncnc3c2CCNCC3)n1 | 1.85
70 | CC(C)S(=O)(=O)N1CCCC(c2nccn2Cc2cccnc2)C1 (configuration not stated) | -1.301
71 | CN(C)C(=O)N1CCO[C@@H]2CC(COCc3cccnc3)C[C@H]21.O=C(O)C(F)(F)F (some centres not stated) | 103.1
72 | O=C(O)C(F)(F)F.O=C1NC2(CCN(CC3CC3)CC2)CC1c1ccccc1 (configuration not stated) | -3.708
73 | O=C(Cc1ccc2c(c1)CCO2)N1CCCC1Cn1cccn1 (configuration not stated) | 102
74 | Cc1nnc(SCCCNC(=O)Nc2ccc3c(c2)OCO3)s1 | 7.014
75 | CCN(CC)Cc1ccc(C(=O)NC2CCc3cc(Br)ccc32)o1 (configuration not stated) | -2.859
76 | Cc1cc(NC(=O)CN2CCCC2c2noc(C3CC3)n2)on1 (configuration not stated) | 2.122
77 | Cc1noc(C)c1CNc1cccc(C(=O)N(C)c2ccccc2)c1 | 8.742
78 | c1cc(-c2ccc3c(c2)C2(CCNCC2)CC3)ccn1 | -17.91

Row | Structure (SMILES) | Percent Effect [%]
79 | COC(=O)CCCNC(=O)COc1ccccc1C(F)(F)F | -5.238
80 | Cc1ccc(CN2CC[C@H]3[C@H]2CCN3S(=O)(=O)C2CC2)cc1.O=C(O)C(F)(F)F | -0.5114
81 | Cc1ncnc2c1CCN(C(=O)c1ccsc1)CC2 | -12.52
82 | CS(=O)(=O)N[C@@H]1CCN(Cc2cccnc2)[C@H]1Cc1cccnc1 | 0.03565
83 | O=C(C1CC=CC1)N1C[C@@H]2[C@@H](C1)OCC(=O)N2Cc1cccnc1 | -8.253
84 | Cc1nc(C)n(CC2CCCCN2CCC(=O)Nc2cc(C)on2)n1 (configuration not stated) | 5.676
85 | Cn1ncc2c(=O)[nH]c(CN3CCCC3CC3CCCCC3)nc21 (configuration not stated) | -0.1708
86 | Cc1nnc2n1CC(CNCc1nc(-c3ccsc3)no1)CC2 (configuration not stated) | -10.67
87 | CO[C@H]1CCN(S(=O)(=O)c2cn(C)cn2)[C@H]1Cc1cnn(C)c1.O=C(O)C(F)(F)F | -3.902
88 | CC(C)(C)c1cn2c(n1)C(CNCc1cnn3ccccc13)CCC2 (configuration not stated) | 3.116
89 | Fc1ccc(-c2nnc(CN3CCCC3Cn3cncn3)o2)cc1 (configuration not stated) | -1.304
90 | COc1ccc(OCc2nccc(-c3cc(C(=O)O)ccn3)n2)cc1 | -32.77
91 | COc1ccc(N2CCN(Cc3noc(CC(C)C)n3)C(C)C2=O)cc1 (configuration not stated) | 87.05
92 | CN1N=C(C(=O)N2CCCCC2)S(=O)(=O)c2ccccc21 | 9.429
93 | Cc1cnc(N2CCOC3(CCCN(C(=O)C(C)C)C3)C2)nc1 (configuration not stated) | -6.845
94 | O=C(NCC1(CO)CC1)c1ccccc1Cl | 3.943
95 | O=C(c1ccoc1)N1CCc2ncnc(NCc3ccccn3)c2CC1 | 2.356
96 | O=C(O)c1cccnc1CN1CCCCC1CCc1cccc(O)c1 (configuration not stated) | 117.3
97 | Cc1c(C)n(CC(O)CN2CCOCC2)c2c(Cl)cccc12.Cl (configuration not stated) | 0.7413
98 | Cc1nc2cc(C(=O)N3C[C@@H](C(=O)O)[C@H](c4ccncc4)C3)ccc2[nH]1 | -0.783
99 | Cc1nc[nH]c1-c1nccn1-c1cccc(CN2CCCC2)c1 | 12.04
100 | CS(=O)(=O)N1CC[C@H]2OCC[C@@]2(C(=O)NCCc2ccccn2)C1.O=C(O)C(F)(F)F | 88.95
101 | Cc1nc2cc(-c3nccn3C)nn2c(N2CCCC(O)C2)c1C.Cl (configuration not stated) | 80.29
102 | Cc1cn2nc(N3CCCC3C(=O)N3CCN(C)CC3)sc2n1 (configuration not stated) | -72.4
